# Source: PubChem BioAssay
# Pf growth 48h – P. falciparum growth inhibition at 48 hours (one generation); Potency, µM (highest dose often 28.7 µM), without a hit: at the top dose activity change, negative = inhibition, most hits filed as inhibitors; P. falciparum luciferase growth in erythrocytes, 48 h; actives 5.9% (n = 310,000); also: potency is read from the fitted curve at half-maximal effect
#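 Here the parasites carry a stable luciferase gene and grow inside erythrocytes in Albumax-based RPMI medium with compound for one erythrocytic cycle. Activity is scored as loss of luminescent signal.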
# HCV inhibitor – inhibitors of hepatitis C virus infection; actives 3.4% (n = 340,000); AID 651820; Huh7.5.1 HCVcc-Cre infection, luciferase reporter, 44 h; Potency, µM (titrated, usually from 41.8 µM), inactives show top-dose activity change, negative = inhibition, usual class: inhibitors; also: potency is read from the fitted curve at half-maximal effect
#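 Whole-lifecycle infectious HCVcc-Cre system; cells 1,000/well, compound then virus (~0.5 moi) added 4 h after plating, 44 h culture. Luciferase read 15 sec following 15 min substrate incubation, room temp.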
# Pf growth 96h – P. falciparum growth inhibition at 96 hour, primary screen for plastid delayed-death inhibitors; P. falciparum luciferase reporter growth, 96 h; Potency, µM (titrated, usually from 28.7 µM), without a hit: top-dose activity change, negative = inhibition, hits mostly inhibitors; actives 6.9% (n = 320,000); AID 504834; also: potency is read from the fitted curve at half-maximal effect
#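 Two-generation exposure (96 h) targets delayed-death phenotype. Reporter parasites carrying integrated firefly luciferase, in red cells at 2% hematocrit and 0.05% parasitemia final, kept at 37 C, 5% CO2; luminescence loss indicates inhibition.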
# HCMV antiviral – blocks human cytomegalovirus replication. HFF cells, HCMV-luciferase reporter, 72 h; stronger effect = lower value. activity change, negative = inhibition, % at 57.5 µM. actives 4.5% (n = 410,000); in the data active = activity change below about -60%; inconclusive = no clear call, values can overlap the other calls; inactive = above about -39%
#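 Compounds were evaluated in HFFs infected with an HCMV luciferase reporter virus (MOI 1 PFU/cell). Luciferase in lysates collected 72 h post infection served as the replication measure.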
# * hit, by the source's call; ? = inconclusive; . = no result shown; [ ] = remark or other dose. Only some compounds are listed: those with a hit (about 13% of all), similar ones and a draw of the others. Unless noted, calls follow the shape of the dose curve; as a rule, active = well fitted inhibition curve with a large enough effect; inconclusive = small, poorly fitted or top-dose-only effect, or another doubt; inactive = no such curve, though single readings can be large or run the other way. % is scaled to controls: 0 for no effect and ±100 for the full control effect.
SMILES,Pf growth 48h,HCV inhibitor,Pf growth 96h,HCMV antiviral
Cc1sc2ncnc(N/N=C/c3ccc(O)cc3)c2c1C,13%,11µM*,?,-26
O=C(Nc1ccc(S(=O)(=O)N2CCCCC2)cc1)c1ccco1,?,11%,-8%,-26
Cc1cccc(C(=O)NCC(c2ccc3c(c2)OCO3)N2CCN(c3ccccc3F)CC2)c1 (centres undefined),.,.,.,-6
CCOC(=O)c1[nH]c2c(c1C)C(=O)CC(c1ccco1)C2 (centres undefined),13µM*,?,14%,-81*
COc1ccc(OC)c(NC(=O)CSc2nncc3ccc(OC)c(OC)c23)c1,?,?,9.3µM*,29
CCS(=O)(=O)N1CCC(n2c(C(F)(F)F)nc3cccnc32)CC1,.,.,.,-9
O=C(Nc1ccccc1C(=O)NCc1cccnc1)c1ccccc1Cl,-4%,?,?,-30
COc1ccc(OCC(=O)Nc2ccc(N3CCOCC3)c(Cl)c2)cc1,?,10µM*,.,-18
O=C(CC1(O)C(=O)N(CCc2ccccc2)c2ccccc21)c1ccccn1 (centres undefined),0%,13%,-11%,-22
CCCCn1c(C)cc2c(c1=O)C1O[C@](c3ccc(OC)cc3)(Cc3cc(OC)c(OC)cc31)O2,?,.,1.5µM*,.
C/C(CC1CC(C)OC1=O)=N\NC(N)=S (centres undefined),15%,4%,68%,23
CCOc1cc2c(C#N)c(N3CCCC3)nc(N)c2c(N)n1,.,-1%,.,19
O=S(=O)(c1cccs1)N1CCN(c2ccc(Cl)cc2)CC1,21%,-6%,6%,-35
COc1ccc(C(=O)Nc2nc(C)c(C(C)=O)s2)cc1S(=O)(=O)N1CCOCC1,-7%,-16%,?,-92*
CCN(CC)S(=O)(=O)c1cccc(NC(=O)CC2CCCC2)c1,-1%,-3%,-18%,-1
O=C(Nc1ccccc1)N1CCCN(c2ccc(C(F)(F)F)cn2)CC1,?,11µM*,-6%,-66*
COc1cccc(CN2CCNC(=O)C2CC(=O)NCc2cn3ccccc3n2)c1OC (centres undefined),22%,1%,10µM*,-16
COc1ccc(NS(=O)(=O)c2cccc(C(=O)N3CCN(C/C=C/c4ccccc4)CC3)c2)cc1,.,.,.,-7
c1coc(CNc2ncnc3sc4c(c23)CCCCC4)c1,-1%,?,-12%,-4
CCOC(=O)C1=C(C)N(C)C(=S)NC1c1ccc(Cl)cc1Cl (centres undefined),-17%,-9%,15µM*,-28
CCOC(=O)c1ccc(NC(=O)Cn2nnc(-c3ccc(C(F)(F)F)cc3)n2)cc1,.,.,.,8
C[C@@H]1CN([C@@H](C)CO)C(=O)c2cc(Br)cnc2O[C@@H]1CN(C)C(=O)c1ccc(F)cc1,.,.,.,5
COCCN=c1scc(-c2ccc3c(c2)NC(=O)CO3)n1/N=C(\C)c1ccc(O)cc1,10µM*,?,?,?
CN(Cc1ccccc1)C(=O)CCSc1nc(-c2ccc3c(c2)OCO3)cc(C(F)(F)F)n1,9.3µM*,10µM*,-2%,-27
O=C(Nc1sc2c(c1-c1nc3ccccc3[nH]1)CCCC2)C1CCCC1,12µM*,?,13µM*,-13
SMILES,Pf growth 48h,HCV inhibitor,Pf growth 96h,HCMV antiviral
O=C(NCc1ccccc1CN1CCCC1)c1ccc(Cl)c(N2CCCC2=O)c1,?,18µM*,?,-34
Cc1ccc(CNC(=O)c2cccc(-n3cnc4cccnc43)c2)cc1,.,.,.,0
Oc1cccc(/C=N/NC(=S)Nc2cccnc2)c1O,0.083µM*,?,?,91
CCCCOP(=O)(OCCCC)C(O)c1ccc(F)cc1 (centres undefined),?,3%,-22%,13
COc1ccc(C)cc1NC(=O)c1sc2ncnc(N3CCN(c4ccccn4)CC3)c2c1C,?,1.4µM*,2%,-12
CC(=O)OCCN(CCCn1c(-c2ccncc2)nc2ccccc21)c1nc(CN2CCCCC2)cs1,?,2.5µM*,?,28
Cc1ccc(C(C(=O)NC2CCCC2)N(C(=O)Cc2cccs2)c2ccc3c(c2)OCCO3)cc1 (centres undefined),3.3µM*,?,?,-25
COc1ccc(C2N(c3cc(Cl)ccc3OC)C(=O)C3CCCN32)c(OC)c1 (centres undefined),.,-4%,0.93µM*,6
O=c1c2cccnc2n(Cc2ccc(Cl)cc2)c(=O)n1Cc1ccc(F)cc1,.,.,.,2
O=C(NCc1ccccc1F)c1ccc(CN2CC(=O)N3CCCCC3C2=O)cc1 (centres undefined),.,.,.,17
COc1ccc2c(c1)c(CC(=O)Nc1nnc(C3CC3)s1)c(C)n2C(=O)c1ccc(Cl)cc1,?,14%,?,-76*
Cn1c(/C=C/N(Cc2ccccc2)c2ccccc2)c([N+](=O)[O-])c(=O)n(C)c1=O,-19%,?,-11%,-5
COc1ccc(C)cc1N(C(=O)COc1ccccc1)c1nc2ccccc2s1,10µM*,-1%,?,69
Cc1ccc(NCc2cc3cc4c(cc3n(CC(=O)Nc3ccc(C)cc3)c2=O)OCCO4)cc1,.,.,.,78
O=C(C1=C(c2ccccc2)C(=O)c2ccccc2C1=O)c1ccccc1,1.5µM*,10µM*,28%,-99*
Cc1c(-c2c(C#N)c(N)nc3c2CCCCCC3)cnn1C,?,4%,10µM*,0
COc1ccc(NC(=O)Oc2ccccc2)cc1Cl,13%,2%,15µM*,-10
CN(C)c1ccc(CN(C(=O)c2ccco2)C2CCS(=O)(=O)C2)cc1 (centres undefined),56%,9%,5.2µM*,-9
O=C(Nc1ccccc1F)c1oc2ccccc2c1NC(=O)C12CC3CC(CC(C3)C1)C2,.,.,.,10
Oc1ccc(N=Nc2ccc3c(c2)OCCO3)c2cccnc12,1µM*,?,?,-98*
Cc1cc(C)cc(OCC(=O)Nc2cccc3cccnc23)c1,.,.,.,12
COc1ccc(CCN(C(=O)C(F)(F)F)C(C(=O)NC2CCCCC2)c2cccs2)cc1 (centres undefined),9.3µM*,?,?,?
CCCN1CCCc2cc(CN(CCCN3CCOCC3)C(=O)Nc3ccc(CC)cc3)ccc21,.,.,.,-5
CCOC(=O)[C@]12Cc3cc(C)ccc3[C@H]1N(C(C)C)C(=O)c1ccccc12,.,.,.,-98*
Cc1ccc(-n2ncc3c2CCCC3NC(=O)c2ocnc2C)cc1C (centres undefined),-16%,?,31%,-89*
SMILES,Pf growth 48h,HCV inhibitor,Pf growth 96h,HCMV antiviral
C=CCc1cc(Cl)ccc1OCCNCCCOC,-10%,-12%,13µM*,-37
Nc1nc(CN2CCN(c3ccccc3F)CC2)nc(Nc2ccccc2)n1,?,7%,?,24
CCCn1c(SCC(O)c2cccc(OC)c2)nc2ccccc21 (centres undefined),.,.,.,-21
COc1cccc(NC(=O)CSc2nc3n[nH]c(C)c3c(=N)n2-c2cccc(OC)c2)c1,10µM*,10µM*,172%,57
COc1ccc(C(CNC(=O)c2nn(-c3ccccc3)c(=O)c3ccccc23)N2CCOCC2)cc1 (centres undefined),-49%,0%,10µM*,-30
COc1ccc(NC(=O)Cn2c(=O)n(Cc3nc(-c4ccccc4)no3)c(=O)c3ccccc32)cc1Cl,.,.,.,2
